Compound activity: PubChem, ICCB-Longwood Screening Facility, Harvard Medical School
RVFV N-RNA inh – blocks Rift Valley Fever Virus nucleoprotein binding to RNA. P21700. RVFV N-RNA binding, fluorescence polarization; active compounds read low. % bound, % (no concentration beside the values). actives 0.1% (n = 20,000); in the data active means % bound below about 75%
Target sequence (P21700 whole entry, looked up): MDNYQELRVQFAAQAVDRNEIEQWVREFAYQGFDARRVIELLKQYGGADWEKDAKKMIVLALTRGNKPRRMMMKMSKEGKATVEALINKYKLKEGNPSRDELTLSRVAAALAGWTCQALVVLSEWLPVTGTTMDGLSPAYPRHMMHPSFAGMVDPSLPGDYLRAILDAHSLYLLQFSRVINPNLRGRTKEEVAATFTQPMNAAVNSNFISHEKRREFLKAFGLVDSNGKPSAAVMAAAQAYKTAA
Hits are given with their value; n = inactive; ! = a repeat was not active. The full list was thinned out, with hits kept by preference.

SMILES	RVFV N-RNA inh
CCc1c(C)c2ccc(O)c(CN(C)C)c2oc1=O	n
Cc1ccc(NC(=O)C2CC2)cc1NC(=O)C1CC1	n
Cn1c(=O)c2[nH]c(-c3ccc(OCC(=O)NCc4ccccc4)cc3)nc2n(C)c1=O	n
CC(C)OC(=O)c1c(F)c(F)c(F)c(F)c1F	n
C=CCn1c(=NC(=O)CC)sc2cc(S(N)(=O)=O)ccc21	n
O=C1/C(=C/c2ccccc2)Oc2c1ccc(O)c2CN1CCOCC1	53
COc1ccc(CC(=O)Nc2cccc(-c3ccc(S(C)(=O)=O)nn3)c2)cc1	n
Cc1cc(C)c(S(=O)(=O)NCC(=O)NC2CC2)c(C)c1	n
O=C(N1CCC(c2ccccc2)=N1)C(F)(F)F	n
CCN(CC)Cc1c(O)ccc2c1O/C(=C\c1ccc(C(=O)OC)cc1)C2=O	n
CCCN1CCC2(CC1)C1CN(CCC)CC=C1C(C#N)=C(N)C2(C#N)C#N (stereo not given)	54
O=C1C=CC(=O)C(c2ccc(C(=O)O)cc2)=C1	52
CC(C)C(=O)Nc1cccc(C(=O)Nc2ccccc2)c1	n
CC[C@@]1(O)C(=O)OCc2c1cc1n(c2=O)Cc2cc3c(CN(C)C)c(O)ccc3nc2-1	44
CCN1C(=O)c2ccc(-c3ccc(C=C4C(=O)NC(=O)NC4=O)o3)cc2C1=O	n
CC1CCN(C(=O)COc2ccc3c4c(c(=O)oc3c2)CCCCC4)CC1	n
O=C(O)COc1ccc(-c2nnn(Cc3ccc(Cl)cc3Cl)n2)cc1	n
Brc1ccc(-c2nnc3sc(CN4CCc5ccccc54)cn23)cc1	n
CN(c1ccccc1)S(=O)(=O)c1ccc2c(c1)CCN2S(C)(=O)=O	n
C/C(Cn1c(=O)oc2ccccc21)=N\OC(=O)c1ccc(Cl)cc1	n
O=C(CN1CCOCC1)N/N=C/c1ccccc1	n
CC(CNC1CCN(C)CC1)c1ccccc1 (stereo not given)	n
CN(C)Cc1c(O)ccc2c1O/C(=C\c1ccccc1)C2=O	48
C[C@H](N)CN1CCc2ccc(Br)cc21	72
Cc1nnc(SC/C=C/c2ccccc2)[nH]c1=O	n
SMILES	RVFV N-RNA inh
O=C(O)/C=C\C(=O)Nc1ccc2nc[nH]c2c1	n
O=C(CC1S/C(=N/N=C/c2ccco2)NC1=O)Nc1ccc(Cl)cc1 (stereo not given)	73
O=C(CN1CCCCC1)Nc1ccccc1-c1nc2ccccc2[nH]c1=O	n
CC1=C(C(N)=O)C(c2ccccc2F)NC(=O)N1 (stereo not given)	n
CC1=C(C(N)=O)C(/C=C/c2ccccc2)n2ncnc2N1 (stereo not given)	29
CCOC(=O)c1ccsc1NC(=O)CSc1ccccc1	n
C=CCN1C(=O)C2C(C1=O)C1C=CC2C12CC2 (stereo not given)	n
Cc1ccc(C(=O)Nc2cc(=O)n(C)c(=O)n2C)cc1	n
Cc1ccc(N2CC(NC(=O)NCCCc3ccccc3)CC2=O)cc1 (stereo not given)	n
CO/C(N)=N/C(=S)Nc1ccc(C(C)C)cc1	n
CCCCSc1ccc(NCCC(=O)c2ccco2)cc1	n
O=S1(=O)C=CC2ON=C(c3c(Cl)cccc3Cl)C21 (stereo not given)	n
COC(=O)c1ccc(NC(=O)Cn2cc(OC)c(=O)cc2CN2CCCCC2)cc1	n
N/C(=N\OC(=O)Nc1ccccc1)c1ccc2nonc2c1	n
COc1ccc2nc3cc(Cl)ccc3c(Nc3cc(CN4CCCC4)c(O)c(CN4CCCC4)c3)c2n1	n
CC(C)=NOCC(=O)Nc1ccccc1C	n
COc1cc(NC(C)CCCN)c2ncccc2c1 (stereo not given)	n
Cc1ccc(Cl)cc1N/C=C/C(=O)C(C)(C)C	n
CCCCCS(=O)(=O)N1C(=O)CSC1=Nc1ccccc1	n
CCCCc1cc(=O)oc2c(CN(C)C)c(O)ccc12	n
CSc1nnc(CSc2ncccn2)n1C	n
O=C(O)c1ccc(-c2ccccc2)cc1	n
COc1cc2c(cc1OC)C(C)N(C(=O)c1ccc(N)cc1)CC2 (stereo not given)	n
CC1CCN(Cc2c(O)ccc3c2O/C(=C\c2ccccc2)C3=O)CC1	56
CCOC(=O)N1CCN(c2nc(C)c3c(n2)CC(c2ccco2)CC3=O)CC1 (stereo not given)	n
SMILES	RVFV N-RNA inh
COC(=O)C1=C(C)NC(=S)NC1/C=C/c1ccccc1 (stereo not given)	n
CCc1noc(C)c1C(=O)Nc1cccc(Cn2cc(Cl)cn2)c1	n
COc1ccc2c(c1)O/C(=C\c1cccc(OC(=O)N3CCOCC3)c1)C2=O	n
N#CCNC(=O)C(Sc1ccccc1)c1ccccc1 (stereo not given)	n
CCNC(=O)CC1S/C(=N\N=C\c2ccc(C)o2)NC1=O (stereo not given)	n
Cc1cc(C)c2c(CC(=O)NN3CCN(C)CC3)coc2c1	n
Cc1ccc(C(=O)Nc2ccc(S(=O)(=O)O)c3cc(S(=O)(=O)O)cc(S(=O)(=O)O)c23)cc1NC(=O)c1cccc(NC(=O)Nc2cccc(C(=O)Nc3cc(C(=O)Nc4ccc(S(=O)(=O)O)c5cc(S(=O)(=O)O)cc(S(=O)(=O)O)c45)ccc3C)c2)c1	6.7!
CC1CCN(CC(=O)NCc2ccccc2)CC1	n
Cc1ccc(S(=O)(=O)NC2CCCC2)cc1	n
CC(CN(C)C)CN1c2ccccc2CCc2ccccc21 (stereo not given)	n
Cc1noc(C(F)(F)F)c1C(=O)O/N=C(\N)c1ccc(C(F)(F)F)cc1	n
NC(=O)c1ccc(N=Cc2ccc[nH]2)cc1	n
Cc1cccc(NC(=O)c2cccc(C)c2)c1	n
CCN(CC)CCCC(C)Nc1c2ccc(Cl)cc2nc2ccc(OC)cc12 (stereo not given)	34
Oc1ccc2nnc3c(Br)cnn3c2c1	41
CC1CCN(Cc2c(F)cccc2F)CC1	n
CCOC(=O)c1cc(NS(=O)(=O)c2ccccc2)ccc1N1CCCCC1	n
CN(C)CCNC(=O)c1ccc(Br)s1	n
CN(C)c1cccc(C(=O)Nc2ccc(Br)cc2)c1	n
O=C(CN(c1ccc2c(c1)OCCO2)S(=O)(=O)c1ccccc1)Nc1ccc(S(=O)(=O)N2CCOCC2)cc1	n
CC1=NN(C(=O)C(C)C)C(O)(C(F)(F)F)C1 (stereo not given)	n
N#CCN1C(=O)c2ccccc2C1=O	n
CCC(=O)Nc1ccc(C(=O)N2CCN(c3ccccc3)CC2)cc1	n
CCOC(=O)C1=NNC2C(=O)NC(=O)C12 (stereo not given)	n
Cn1nnc(-c2ccc(C(=O)O)cc2)n1	n
CC1=CC(=C(C#N)C#N)C=C(c2ccccc2)O1	n
C1C2OC3CC4C1C1CC4C3C21 (stereo not given)	n
C/C=N/N=C1/NC(=O)C(CC(=O)Nc2cccc(C)c2C)S1 (stereo not given)	n
